# Screens deposited in PubChem by several laboratories.
# Autophagy mod: autophagy modulators in MEF cells, primary screen, imaging, high-content, MEF GFP-LC3; MEF GFP-LC3 puncta imaging; test concentration mostly 10 µM; calls only at 10 µM (by protocol); 0.98% of 190,000 active; AID 463193, 2010;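 active = percentage of spot-positive cells more than 3 SD above its plate mean, without a fluorescence outlier flag or 80% toxicity; inconclusive = no clear call, values can overlap the other calls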;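 also: spot-positive cell cutoff set from DMSO-treated cells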
# HMGR II inh: inhibitors of E. faecalis class II HMGR, primary screen, biochemical, Enterococcus faecalis. HMG-CoA reductase (Enterococcus faecalis, mvaE). purified E. faecalis HMGR, NADPH absorbance 340 nm kinetic. inhibition, % at 10 µM. 0.41% of 190,000 active. AID 1066, 2008;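 active = inhibition above a set limit, the median over all tested compounds plus 3 SD, cut at about 9.5% in these data; inconclusive = no clear call, values can overlap the other calls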;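 also: enzyme runs in reverse so mevalonate oxidation gives rising NADPH absorbance; 0% = complete reaction with DMSO and 100% = background rate lacking mevalonate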
# p47phox inh: p47phox/p22phox peptide binding inhibitors, primary screen, biochemical, uHTS, NADPH oxidase regulatory subunit. Neutrophil cytosol factor 1 (Homo sapiens), P14598. fluorescence polarization, 2 h. inhibition, % at 24.7 µM. 0.53% of 220,000 active;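 active = inhibition above about 30%, limit read from the data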;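 also: 0% = p47phox with labelled peptide and 100% = labelled peptide alone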
# Target sequence (P14598 whole entry, looked up): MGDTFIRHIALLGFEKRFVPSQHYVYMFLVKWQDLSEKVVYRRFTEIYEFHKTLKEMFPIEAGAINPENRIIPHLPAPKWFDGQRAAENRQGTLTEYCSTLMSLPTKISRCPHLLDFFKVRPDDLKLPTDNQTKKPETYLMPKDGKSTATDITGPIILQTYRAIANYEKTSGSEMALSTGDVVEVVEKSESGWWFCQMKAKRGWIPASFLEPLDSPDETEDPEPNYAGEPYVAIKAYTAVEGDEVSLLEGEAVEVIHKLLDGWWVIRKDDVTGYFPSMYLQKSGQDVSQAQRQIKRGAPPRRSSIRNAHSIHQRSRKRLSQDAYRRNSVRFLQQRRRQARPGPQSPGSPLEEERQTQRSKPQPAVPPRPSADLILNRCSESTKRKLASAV
# Insulin prom up: insulin promoter activators in MIN6 cells, imaging, high-content screening, mouse beta cells | z-score at 5 µM | MIN6 insulin promoter-GFP reporter; stronger effect = higher value | 0.3% of 190,000 active | AID 1625, 2009;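 active = z-score above 3 at 5 µM with at least 500 cells counted in the well; inconclusive = wells under 500 cells, flagged as cytotoxic or low count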
# Redox H2O2 prof: compounds producing H2O2 with reducing agent – biochemical, NIH compound library profiling, artefact control for MLSCN library redox annotation, primary screen; 0.03% of 200,000 active; DTT-dependent redox cycling H2O2, phenol red/HRP absorbance; 100% = 100 µM peroxide control, 0% = buffer; activation, % at 10 µM;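 active = activation of at least 50% relative to the plate's high and low controls in the primary single-dose screen; inactive = activation below 50%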;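 also: compound incubated with DTT at 0.8 mM final as the reducing agent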
# Arbovirus anti: antivirals against arbovirus infection, primary screen, cell-based, full library, 10K replicate subset; arbovirus infection cell-based antiviral screen; inhibition, % at 10 µM; 0.37% of 200,000 active; AID 1251, 2008; in the data active = inhibition above about 30%
# The depositor's hits bear a star; i = inactive; ? = inconclusive; . = no result shown; + = active, no number. Only some compounds are listed: those with a hit (about 2.2% of all), similar ones and a draw of the others.
SMILES,Autophagy mod,HMGR II inh,p47phox inh,Insulin prom up,Redox H2O2 prof,Arbovirus anti
O=C(O)CCC(=O)/C=C/c1ccccc1,i,12*,6,-1.1,1,0
O=C(NCC1CCCO1)c1ccc(Cl)c(F)c1F (centres undefined),i,15*,-5,-0.02,0,-3
Cc1ccccc1C(=O)N1CCN=C1SCc1ccc([N+](=O)[O-])cc1,i,-3,.,-0.13,1,-6
O=C(COc1ccccc1Cl)N1CCN(c2ccc([N+](=O)[O-])c(N3CCOCC3)c2)CC1,i,-6,-2,-0.05,-1,3
O=c1c2ccccc2nc(-c2ccccc2)n1CCN1CCOCC1,i,-10,1,0.24,-1,1
O=C(COC(=O)c1ccc(=O)[nH]c1)Nc1cccc(S(=O)(=O)N2CCOCC2)c1,.,.,-4,0.14,.,.
Cc1ccc(C)c(NC(=S)Nc2ccc(S(=O)(=O)Nc3ncccn3)cc2)c1,+,-5,-2,.,0,5
CCN(CC)S(=O)(=O)c1cc(NC(=O)COC(=O)CCC(=O)c2ccc(F)cc2)ccc1C,i,2,-32,0.08,0,0
CCN(CC)CCOC(=O)c1ccc(N/C=C(/C#N)c2nc(-c3ccc4c(c3)OCO4)cs2)cc1,.,.,-7,-0.46,.,.
c1ccc(-c2cnn3c(-c4ccccc4)c(-c4ccccc4)nc3n2)cc1,?,1,-15,17*,2,4
O=C(COC(=O)c1ccc([N+](=O)[O-])s1)Nc1ccccc1,i,0,-1,0.78,2,-9
Cc1ccc(C(=O)OCCc2c(C)[nH]n(-c3ccccc3)c2=O)cc1,i,-4,102*,.,-1,3
Cc1sc2cc3c(c(C(=O)c4ccccc4)[n+]2c1C)-c1cccc2cccc-3c12,i,-9,37*,?,4,-23
COc1ccc(NC(=O)c2ccc3c(=O)n(Cc4ccco4)c(=S)[nH]c3c2)c(OC)c1,i,-5,-3,0.04,1,5
O=c1c2c(-c3ccccc3)csc2nc2c3ccccc3c(NCCN3CCOCC3)nn12,+,1,74*,-2.6,0,-37
O=[N+]([O-])c1ccc(Cl)c(S(=O)(=O)/N=C(/c2ccccc2)N2CCOCC2)c1,i,-2,-13,-0.23,-1,2
Nc1ncc(-c2ccc([N+](=O)[O-])cc2)cn1,i,-2,78*,-0.05,1,-2
Clc1ccc(COc2cccc(CNCc3ccncc3)c2)cc1,i,-1,-1,-2.3,-2,-10
COc1ccc(N=c2ssnc2Cl)cc1,i,16*,13,.,1,0
S=C(Nc1cccc(Cl)c1)N(CCCN1CCCC1)Cc1cccn1Cc1ccc(Cl)cc1,i,-6,43*,-0.2,0,-34
O=C(CCC(=O)N1CCN(S(=O)(=O)c2ccc3ccccc3c2)CC1)Nc1cc(Cl)cc(Cl)c1,i,6,-16,-0.22,-2,1
O=C(c1ccc(F)cc1)C1CCN(C(=S)NCC2CCCO2)CC1 (centres undefined),i,12*,-43,.,0,27
COC(=O)c1cc2c(-c3ccccc3)cc3ccccn3c-2c1C(=O)OC,i,0,53*,.,0,-16
CCCNC(=O)Cn1c(-c2ccc(F)cc2)cc(C(=O)OCC)c1C,+,-6,-6,.,0,-1
Nc1[nH]nc2nc(NCc3ccccc3)c3c(c12)CCN(Cc1ccccc1)C3,i,-5,-9,0.3,-1,49*
SMILES,Autophagy mod,HMGR II inh,p47phox inh,Insulin prom up,Redox H2O2 prof,Arbovirus anti
O=C(Nc1cnn(C23CC4CC(CC(C4)C2)C3)c1)c1cnn2c(C(F)(F)F)cc(-c3ccco3)nc12,i,-1,33*,?,1,-17
CCCCCc1nnc(NC(=O)Cn2cnc3ccccc3c2=O)s1,i,-4,-26,0.69,0,3
Cc1n[nH]c(C)c1N1C(=O)c2cccc3c(N4CCCCCC4)ccc(c23)C1=O,+,-6,7,.,0,-33
CCOCCCNC(=O)C(NC(=O)c1ccc2c(c1)OCO2)c1ccccc1 (centres undefined),+,0,-2,-0.39,0,7
Cn1[nH]c(C(F)(F)F)c(C=NCc2ccc(Cl)cc2)c1=O,i,1,-9,.,-1,7
NC(=O)c1c(NC(=O)C2c3ccccc3Oc3ccccc32)sc2c1CCCCC2,i,-3,-43,0.55,0,-15
Cc1ccc(NC(=O)c2cc(NC(=O)c3ccco3)ccc2N2CCOCC2)cc1Cl,+,0,-4,-1.3,-1,-14
Cc1cc(C)n(-c2ccc(C(=O)OCC(=O)N(CC(C)C)C3CCS(=O)(=O)C3)cc2)n1 (centres undefined),i,-6,2,3.3*,0,-3
CCCC(C)c1nnc(NC(=O)c2cc(C(=O)OC)cc([N+](=O)[O-])c2)s1 (centres undefined),i,1,-3,-0.42,2,12
O=C(Cc1ccccc1)N(c1ccc(F)cc1)C1C=CS(=O)(=O)C1 (centres undefined),i,0,5,0.3,0,5
CCOC(=O)c1cc(NC(=O)c2ccccc2)c(=O)n2c1oc1ccccc12,i,-1,-93,-0.45,-1,-8
O=C(O)c1ccccc1N/N=C\c1ccnc2ccccc12,i,0,-48,-0.57,-4,31*
COc1ccc(C(CC(=O)NCc2ccccc2)C(C)C)cc1 (centres undefined),.,.,-7,.,.,.
COc1ccc(C)cc1NC(=O)COC(=O)C1CCN(C(=O)c2ccc(Cl)cc2)CC1,i,19*,-6,0.38,-1,0
Cc1cccc(N=Nc2c(C)c(C#N)c(O)[nH]c2=O)c1,i,-3,79*,-0.08,1,-1
CC(C)CCN(C(=S)Nc1cccc(F)c1)C1CCN(C(C)C)CC1,i,-1,.,-0.26,1,11
Cc1cc(N2CCCC2)ccc1/C=C1\NC(=S)N(C)C1=O,+,-4,-122,.,-1,4
Cc1ccc(S(=O)(=O)N(CCC(=O)O)Cc2ccc(Cl)cc2)cc1,i,6,0,.,0,-1
CC1(C)Cc2ccccc2C(c2cc3ccccc3oc2=O)=N1,i,0,-2,.,0,-18
CCCC(=O)Nc1sc(C)c(-c2ccc(C(C)CC)cc2)c1C#N (centres undefined),i,-5,-12,.,-8,8
O=C(/C=C/c1cccs1)c1ccc(NC(=O)c2ccccc2F)cc1,i,18*,-6,0.07,1,7
Cc1ccn2c(CNCC3OCCc4ccccc43)c(C(=O)N3CCCCCC3)nc2c1 (centres undefined),i,-2,5,-0.85,-1,2
CCN1CCN(C(=O)c2ccccc2N(Cc2ccccc2)S(=O)(=O)c2ccc(OC)cc2)CC1,.,.,5,-0.34,.,.
CCc1c(C)nc2c(OC)cccc2c1SCCC(=O)O,i,-5,2,0.83,0,5
